# Among all 310,000 compounds or so, about 14,000 (4.5%) showed an effect of 50% or more. Effects have a minus sign here. The list comes from a sample in which strong results are over-represented; it also holds similar structures and randomly drawn compounds.
# Target: human ether-à-go-go-related gene (hERG) potassium channel (human, UniProt Q12809)
# Assay: primary screen, population patch clamp on CHO cells stably expressing hERG; higher = less effect of the substance
# 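Also: peak tail current of the secondary pulse compared with the same well before compound.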
# human ether-à-go-go-related gene (hERG) potassium channel, sequence (Q12809 whole entry, looked up): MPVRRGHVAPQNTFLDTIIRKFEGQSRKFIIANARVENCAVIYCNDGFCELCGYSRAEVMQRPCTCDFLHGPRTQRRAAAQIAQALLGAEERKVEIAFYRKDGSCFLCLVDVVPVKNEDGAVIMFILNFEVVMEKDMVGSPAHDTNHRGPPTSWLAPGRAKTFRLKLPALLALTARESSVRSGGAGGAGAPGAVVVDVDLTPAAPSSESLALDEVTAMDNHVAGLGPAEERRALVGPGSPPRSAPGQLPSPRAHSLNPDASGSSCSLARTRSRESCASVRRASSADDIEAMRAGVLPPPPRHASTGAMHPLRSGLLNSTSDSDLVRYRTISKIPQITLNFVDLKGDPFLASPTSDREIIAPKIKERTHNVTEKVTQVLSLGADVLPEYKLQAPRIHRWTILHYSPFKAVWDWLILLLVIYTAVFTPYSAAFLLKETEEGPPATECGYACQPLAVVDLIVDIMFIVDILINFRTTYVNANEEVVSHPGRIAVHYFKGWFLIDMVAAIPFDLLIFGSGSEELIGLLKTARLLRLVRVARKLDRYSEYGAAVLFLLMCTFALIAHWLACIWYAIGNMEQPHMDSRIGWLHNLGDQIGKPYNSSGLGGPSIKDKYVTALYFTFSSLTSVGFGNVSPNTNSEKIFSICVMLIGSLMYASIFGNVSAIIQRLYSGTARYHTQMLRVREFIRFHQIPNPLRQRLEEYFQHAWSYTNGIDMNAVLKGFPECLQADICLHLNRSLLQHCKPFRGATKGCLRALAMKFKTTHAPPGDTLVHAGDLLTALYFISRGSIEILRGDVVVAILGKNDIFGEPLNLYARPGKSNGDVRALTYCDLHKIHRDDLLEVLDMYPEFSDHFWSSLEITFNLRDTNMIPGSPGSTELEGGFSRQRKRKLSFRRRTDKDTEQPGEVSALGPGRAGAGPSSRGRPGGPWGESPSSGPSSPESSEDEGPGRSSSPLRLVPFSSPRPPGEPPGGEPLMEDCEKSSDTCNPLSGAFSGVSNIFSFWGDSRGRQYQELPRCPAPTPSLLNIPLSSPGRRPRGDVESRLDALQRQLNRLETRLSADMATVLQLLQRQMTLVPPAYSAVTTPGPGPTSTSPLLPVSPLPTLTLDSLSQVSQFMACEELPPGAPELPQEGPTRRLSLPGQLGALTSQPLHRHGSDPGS
row,Structure (SMILES),"hERG current change (%, negative = inhibition) at 10uM [%]"
1,C=CCn1nc([N+](=O)[O-])nc1Sc1cccc2cccnc12,-2.55
2,CCCCc1noc2c1/C(=N\O)CC(c1ccccc1)C2 (stereo not drawn),7.26
3,COCCNC(=O)c1ccc(CSCc2cccc(Cl)c2)o1,-7.69
4,CCOc1ccccc1NC(=O)C(Sc1nnnn1C)c1ccccc1 (stereo not drawn),-21.2
5,CC(C)N(CCNCC(O)COc1ccc(C(C)(C)c2ccccc2)cc1)C(C)C.O=C(O)C(=O)O (stereo not drawn),-79
6,CN(C(=O)c1ccc2c(c1)SC1=NS(=O)(=O)CCN12)C(c1ccccc1)c1ccccc1,-61
7,O=C(COc1ccccc1)NC1CCSC1=O (stereo not drawn),-72.9
8,Cl.OC(COc1ccc2c(c1)OCO2)CN1CCCC1 (stereo not drawn),5.48
9,N#CCC(=O)Nc1ccc(C(=O)NCC2(N3CCOCC3)CCCCC2)cc1,7.48
10,Cc1sc(NC(=O)C2=COCCO2)nc1-c1ccc(F)cc1,15.5
11,CCN1CCC[C@H]1CNC(=O)c1c(OC)ccc(Br)c1OC.Cl,-12.2
12,Cc1cccc(-c2ncc(CN3CCN(C4CCCC4)C(CCO)C3)cn2)c1 (stereo not drawn),-46.7
13,CCN1CCN(c2nc(Nc3cccc(F)c3)nc(N)c2[N+](=O)[O-])CC1,-62.6
14,O=[N+]([O-])CC(=Nc1ccc(F)cc1)N/N=C\c1oc(O)c2ccccc12,-0.338
15,CC(=O)N1CCN(c2ccnc3cc(Cl)ccc23)CC1,-50.4
16,O=c1ccc(-c2ccc(S(=O)(=O)NCC3CCN(Cc4cccc(F)c4)CC3)s2)n[nH]1,-8.55
17,CCCCOc1ccc(/C=C/C(=O)OCC(=O)N2CC(=O)Nc3ccccc32)cc1OCC,21.2
18,CCOC(=O)c1c(C)n(-c2ccc(F)cc2)c2ccc(O)cc12,16.4
19,CN1CCN(C(=O)C2=C[C@H](c3coc4ccccc4c3=O)C[C@H](OCCCCO)O2)CC1,-20.3
20,O=c1ccc2cc(S(=O)(=O)Nc3ccc(Br)cc3)ccc2o1,5.32

row,Structure (SMILES),"hERG current change (%, negative = inhibition) at 10uM [%]"
1,Brc1ccc2c(c1)OCCOCCOc1cc(Br)ccc1OCCOCCOCCO2,-4.86
2,COc1ccc(Oc2nnnn2-c2ccccc2)cc1,-16.6
3,CCn1c(N2CCN(C(=S)NCC(C)C)CC2)nc2ccccc21,-30.4
4,Cc1ccc(SCC(=O)Nc2ccc(N3CCN(C)CC3)c(F)c2)c(C)c1,-72
5,Cc1cc(C(=O)CSc2cccc[n+]2[O-])c(C)n1-c1ccc(Br)cc1,-68.6
6,Clc1ccc2[nH]c3c(NCC4CCCO4)ncnc3c2c1 (stereo not drawn),-16.2
7,Cc1ccn2c(CNCCCn3cccn3)c(C(=O)N3CCCCCC3)nc2c1,-23.4
8,CCOC(=O)c1c(NC(=O)C2CCCCC2)sc2c1CCN(CC)C2.Cl,-51.7
9,CC(=O)C(Sc1nnnn1-c1ccc(O)cc1)c1ccccc1 (stereo not drawn),-14.3
10,O=C(Cn1cnc2scc(-c3ccccc3)c2c1=O)NCc1ccco1,-24.9
11,Cc1ccccc1NC(=O)C1CCN(C2=NS(=O)(=O)c3ccccc32)CC1,-15.2
12,Cc1cccc2sc(N(CCCN(C)C)C(=O)COc3ccc(Cl)cc3)nc12.Cl,-60.5
13,Cc1ccc(OC(=O)CCC(=O)Nc2ccc(C(N)=O)cc2)cc1,18.2
14,O=C(Cn1ccsc1=NC(=O)c1ccco1)c1ccccc1,-6.93
15,O=C(CCN1C(=O)S/C(=C\c2ccccc2)C1=O)NCCCn1ccnc1,-38.4
16,CCOc1cc(-c2nccc3cc(OC)c(OC)cc23)cc(OCC)c1OCC,-46.8
17,Cc1[nH]c(C)c(S(=O)(=O)N(C)Cc2ccccc2)c1C(=O)N1CCCC1,15.2
18,CS(=O)(=O)c1ccc(C(=O)NCC2(N3CCCCC3)CCCCC2)cc1,-11
19,O=C(NC1CCN(Cc2ccccc2)CC1)C1CCCN(S(=O)(=O)c2cccc3nonc23)C1 (stereo not drawn),-55.9
20,O=C(NCc1ccco1)c1cccc(Nc2nc3ccc(Br)cc3[nH]2)c1,-11.2

row,Structure (SMILES),"hERG current change (%, negative = inhibition) at 10uM [%]"
1,Br.CCCCCCCC1CC(CSC(=N)N)OC1=O (stereo not drawn),-44.2
2,COc1ccccc1OCC(=O)Nc1ccc2c(c1)C(=O)N(CC1CCCO1)C2=O (stereo not drawn),-19.3
3,CCOC(=O)Nc1cccc(Nc2ccccc2)c1,-74.8
4,O=C(NCc1cccc(Br)c1)C1CC2Cn3c(nc4ccccc43)C2N1c1ccccc1 (stereo not drawn),-20.5
5,Cc1ccc(O)c(-c2cc(-c3cccc(F)c3)n[nH]2)c1,23.6
6,CCN(Cc1nc2cc(OC)c(OC)cc2c(=O)[nH]1)C(=O)c1ccc(S(=O)(=O)N(C)C)cc1,4.07
7,Cc1ccc(CC(=O)NCCC(=O)O)cc1,16.9
8,O=C(NN1C(=O)C2C3C=CC(C4CC34)C2C1=O)c1ccccc1Cl (stereo not drawn),0.861
9,COc1ccc(NC(=O)NNC(=O)COc2ccc3cc(Br)ccc3c2)cc1OC,5.68
10,Cc1onc(-c2ccccc2Cl)c1C(=O)Oc1cc(N)n(S(=O)(=O)c2ccc(F)cc2)n1,-3.48
11,CCc1ccc(C(=O)N/N=C(\C)c2ccncc2)s1,-11.1
12,COc1ccccc1CNC(=O)CCc1nc2ccccc2c(=O)[nH]1,-1.26
13,COc1ccc(CNc2nc(SCC(=O)NCc3ccco3)nc3ccccc23)cc1,-68.9
14,c1ccc(-c2nnc(CSc3nnc(-c4ccncc4)n3Cc3ccco3)o2)cc1,-29.8
15,COc1ccccc1N1CCN(CC(O)c2ccccc2)CC1 (stereo not drawn),-8.46
16,CC(=O)n1cc([C@@H]2C=C(C(=O)N3CCN(Cc4ccccc4)CC3)O[C@H](OCc3ccc(CO)cc3)C2)c2ccccc21,-10.1
17,CCOc1ccc(Br)cc1C(=S)N1CCCC1,9.29
18,CCOC(=O)N1CCN(C(=O)C2CCN(S(=O)(=O)c3c(C)cc(C)cc3C)CC2)CC1,-22.9
19,CSC1=N/C(=C/c2ccc(-n3cncn3)cc2)C(=O)N1,6.6
20,NS(=O)(=O)c1ccc(NCc2ccccc2OCc2ccc(F)cc2)cc1,-17

# Reference: publication PMC4336329 (PLoS ONE, 2015)
